Experimental data reported in PubChem BioAssay (Tox21).
Records with an inconclusive call do not appear. Calls of active or inactive are those of the source. Unless noted, the call rests on the fitted dose curve; in most records, active means well fitted curve in the direction sought with a large enough effect in the repeat runs; inconclusive means weak or mixed curves; inactive means no such curve, though single readings can be large; an effect the other way counts as inactive or inconclusive.

Columns and labels:
[1] = target: Aryl hydrocarbon receptor (Homo sapiens) (UniProt P35869); experiment: qHTS assay to identify small molecule that activate the aryl hydrocarbon receptor (AhR) signaling pathway (AID 743085);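 further: HG2L7.5c1 human HepG2 liver cells with stably integrated DRE-driven firefly reporter; series mostly up to about 70 µM; nearly all actives have a fitted effect of over 15% in size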
Chain of Aryl hydrocarbon receptor (Homo sapiens) (P35869 whole entry, looked up): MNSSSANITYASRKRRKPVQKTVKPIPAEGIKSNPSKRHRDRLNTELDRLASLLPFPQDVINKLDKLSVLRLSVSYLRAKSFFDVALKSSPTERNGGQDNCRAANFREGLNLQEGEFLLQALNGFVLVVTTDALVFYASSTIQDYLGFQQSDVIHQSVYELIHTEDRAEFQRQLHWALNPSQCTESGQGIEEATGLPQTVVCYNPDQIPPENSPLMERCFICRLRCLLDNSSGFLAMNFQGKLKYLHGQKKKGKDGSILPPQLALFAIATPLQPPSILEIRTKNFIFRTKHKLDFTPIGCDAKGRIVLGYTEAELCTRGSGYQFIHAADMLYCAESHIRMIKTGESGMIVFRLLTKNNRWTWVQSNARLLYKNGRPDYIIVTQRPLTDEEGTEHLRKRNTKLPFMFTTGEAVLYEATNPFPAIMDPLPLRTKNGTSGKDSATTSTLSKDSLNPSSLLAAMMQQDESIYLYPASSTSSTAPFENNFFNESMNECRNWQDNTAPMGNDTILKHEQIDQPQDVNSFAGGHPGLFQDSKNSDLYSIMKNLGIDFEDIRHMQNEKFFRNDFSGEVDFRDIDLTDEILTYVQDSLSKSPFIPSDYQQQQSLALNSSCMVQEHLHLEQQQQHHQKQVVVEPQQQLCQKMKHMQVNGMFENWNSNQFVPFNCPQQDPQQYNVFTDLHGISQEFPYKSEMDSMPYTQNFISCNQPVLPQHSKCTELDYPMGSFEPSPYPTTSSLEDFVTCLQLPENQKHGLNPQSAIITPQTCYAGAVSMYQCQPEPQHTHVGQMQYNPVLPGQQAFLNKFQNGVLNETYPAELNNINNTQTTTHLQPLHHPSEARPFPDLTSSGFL
Outline: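 AhR agonist activity is inferred from enhanced light output of a DRE-controlled firefly luciferase reporter in HepG2 cells, measured with ONE-Glo following 24 h treatment at 37C.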

[2] = qHTS assay to identify small molecule that activate the aryl hydrocarbon receptor (AhR) signaling pathway - cell viability counter screen (AID 743086);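 further: HepG2 liver cells carrying the AhR DRE luciferase reporter; series mostly up to about 70 µM; nearly all actives have a fitted effect of over 45% in size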
Outline: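 Cytotoxicity counter screen: CellTiter-Fluor signal (30 min, 37 C) in 4000 HepG2 cells/well carrying the DRE-luciferase reporter, following 24 h compound exposure at 37 C.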

[3] = target: Peroxisome proliferator-activated receptor gamma (Homo sapiens) (UniProt P37231); experiment: qHTS assay to identify small molecule antagonists of the peroxisome proliferator-activated receptor gamma (PPARg) signaling pathway (AID 743191; calls by dose curve; further: series mostly up to about 63 µM; nearly all actives have a fitted effect of over 30% in size)
Chain of Peroxisome proliferator-activated receptor gamma (Homo sapiens) (P37231 whole entry, looked up): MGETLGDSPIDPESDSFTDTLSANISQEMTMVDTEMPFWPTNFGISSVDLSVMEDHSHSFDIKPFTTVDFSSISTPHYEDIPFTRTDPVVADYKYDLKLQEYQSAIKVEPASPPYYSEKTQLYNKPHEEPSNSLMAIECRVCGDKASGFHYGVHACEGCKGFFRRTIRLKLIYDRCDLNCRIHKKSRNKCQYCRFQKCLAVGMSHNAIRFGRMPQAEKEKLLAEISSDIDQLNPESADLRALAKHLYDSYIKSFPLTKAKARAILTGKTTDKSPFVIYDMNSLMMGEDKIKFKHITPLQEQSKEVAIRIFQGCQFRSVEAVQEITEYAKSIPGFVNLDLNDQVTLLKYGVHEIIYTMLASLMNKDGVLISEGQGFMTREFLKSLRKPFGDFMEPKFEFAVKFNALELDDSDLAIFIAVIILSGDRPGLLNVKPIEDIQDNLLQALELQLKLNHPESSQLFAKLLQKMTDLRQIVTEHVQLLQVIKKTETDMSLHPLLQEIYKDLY
Outline: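 Beta-lactamase reporter under UAS control in HEK293H PPARg-bla cells; compound treatment 17 h at 37C. Read-out: fluorescence intensity after 1 h room-temperature incubation with LiveBLAzer B/G FRET substrate.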

[4] = qHTS assay to identify small molecule antagonists of the peroxisome proliferator-activated receptor gamma (PPARg) signaling pathway - cell viability counter screen (AID 743194); further: nearly all actives have a fitted effect of over 55% in size
Outline: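 Viability was measured as CellTiter-Glo luminescence in GeneBLAzer PPARg UAS-bla HEK293H cells. These cells had been exposed 17 h at 37 C to compounds together with rosiglitazone at 50 nM final, with the beta-lactamase readout taken in the same wells.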

[5] = qHTS assay for small molecule agonists of the antioxidant response element (ARE) signaling pathway (AID 743202; active means well fitted activation curve with a large enough effect in the signal ratio in the repeat runs, not every such curve was filed as active; the % refers to the signal ratio)
Outline: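 Beta-lactamase reporter activity, read as fluorescence intensity, reflects ARE/Nrf2 pathway induction in HepG2 cells after 16 h compound exposure at 37 C; substrate loading was 2 h at room temperature.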

[6] = qHTS assay for small molecule activators of the heat shock response signaling pathway - cell viability counter screen (AID 743209); further: nearly all actives have a fitted effect of over 50% in size
Outline: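 To flag cytotoxic compounds, HSE-bla HeLa cells plated at 1500 cells/well were dosed for 5 h at 37 C, followed by the reporter FRET read and then CellTiter-Glo, with luminescence recorded 30 min after reagent addition.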

[7] = qHTS assay for small molecule activators of the heat shock response signaling pathway (AID 743210; active means well fitted activation curve with a large enough effect in the signal ratio in the repeat runs, with a control signal flat, not every such curve was filed as active; the % refers to the signal ratio;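 further: HeLa cells with beta-lactamase reporter driven by heat shock elements; series mostly up to about 63 µM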)
Outline: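 Fluorescence from a cleaved B/G FRET substrate (2.5 h, room temp) reports HSE-driven beta-lactamase in HeLa cells treated 5 h at 37 C with DMSO-dissolved compounds.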

[8] = qHTS assay to identify small molecule agonists of the peroxisome proliferator-activated receptor delta (PPARd) signaling pathway - cell viability counter screen (AID 743211); further: nearly all actives have a fitted effect of over 55% in size
Outline: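 qHTS cell viability: PPARd-bla HEK293H; 17 h cpd, 37C; CellTiter-Glo, luminescence at 30 min RT.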

[9] = qHTS assay for small molecule agonists of the antioxidant response element (ARE) signaling pathway - cell viability counter screen (AID 743203; calls by dose curve; further: nearly all actives have a fitted effect of over 55% in size)
Outline: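 Parallel cytotoxicity read-out for the ARE-bla screen: HepG2 reporter cells, 16 hrs with compounds, then CellTiter-Glo luminescence.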

[10] = target: Peroxisome proliferator-activated receptor gamma (Homo sapiens) (UniProt P37231); experiment: qHTS assay to identify small molecule agonists of the peroxisome proliferator-activated receptor gamma (PPARg) signaling pathway (AID 743094; active means well fitted activation curve with a large enough effect in the signal ratio in the repeat runs, not every such curve was filed as active; the % refers to the signal ratio)
Outline: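 Fluorescence-based beta-lactamase readout in HEK293H PPARg UAS-bla cells after 17 h compound exposure (37C) and 1 h B/G FRET substrate incubation at room temperature.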

Measured: Potency

C=C(C)C(=O)OCCCC
inactive: [1] | [2] | [3] | [4] | [5] | [6] | [7] | [8]

C[C@H]1COc2c(C3(N)CC3)c(F)cc3c(=O)c(C(=O)O)cn1c23
inactive: [1] | [2] | [3] | [4] | [5] | [9] | [6] | [7] | [8]

C=CCn1cc[n+](C)c1
inactive: [1] | [2] | [3] | [4] | [5] | [9] | [6] | [7] | [8]

CC(C)(C)C(=O)NCCCC(=O)O
inactive: [1] | [2] | [10] | [4] | [5] | [6] | [7] | [8]

C/C=C/C(=O)CCCC
inactive: [1] | [2] | [3] | [4] | [9] | [6] | [7] | [8]

CC(C)(C)OC=O
inactive: [1] | [2] | [3] | [4] | [5] | [9] | [6] | [7] | [8]

O=C(O)/C=C(\CC(=O)O)C(=O)O
inactive: [1] | [2] | [10] | [4] | [5] | [9] | [6] | [7] | [8]

CCCCCC(CC)OC(=O)CCCOc1ccc(Cl)cc1Cl (centres undefined)
inactive: [1] | [2] | [3] | [4] | [5] | [9] | [6] | [7] | [8]

c1coc(Cn2cccc2)c1
inactive: [1] | [2] | [10] | [6] | [8]

CCO/C=C1\N=C(c2ccccc2)OC1=O
inactive: [1] | [2] | [10] | [4] | [5] | [9] | [6] | [7] | [8]

C=CCCCCCCCCOC(C)=O
inactive: [1] | [2] | [10] | [4] | [5] | [9] | [6] | [7] | [8]

CN(C)CCc1c[nH]c2ccc(CS(=O)(=O)N3CCCC3)cc12
inactive: [1] | [2] | [10] | [5] | [9] | [6] | [7] | [8]

CCCCS
inactive: [1] | [2] | [10] | [5] | [9] | [6] | [7] | [8]

CC(=O)SC[C@@H](C)C(=O)N1CCC[C@H]1C(=O)N[C@@H](Cc1ccccc1)C(=O)O
inactive: [1] | [2] | [3] | [4] | [5] | [9] | [6] | [7] | [8]

Cc1ccc2cccnc2c1
inactive: [1] | [2] | [3] | [4] | [5] | [6] | [7] | [8]

CC/C=C\CCCCCCCCCCOC(C)=O
inactive: [1] | [2] | [3] | [4] | [5] | [6] | [7] | [8]

CNC(C)=O
inactive: [1] | [2] | [3] | [4] | [5] | [9] | [6] | [7] | [8]

NC[C@H]1O[C@H](O[C@H]2[C@H](O)[C@@H](O[C@H]3O[C@H](CO)[C@@H](O)[C@H](N)[C@H]3O)[C@H](N)C[C@@H]2N)[C@H](N)[C@@H](O)[C@@H]1O
inactive: [1] | [2] | [3] | [4] | [5] | [6] | [8]
